Here are results for two compounds from ChEMBL document CHEMBL1961873, “Compounds: GSK PKIS; Assays: Nanosyn kinase panel” (2012).

The structures appear in SMILES notation.

For assay [1], the target named is Protein kinase C gamma type (Homo sapiens) (UniProt P05129). The settings on record: at 1 µM.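 Also: each value is an averaged percent inhibition of the enzyme.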
Assay [2] deals with T1, Protein kinase C iota type (Homo sapiens) (UniProt P41743).
T1 sequence (whole entry): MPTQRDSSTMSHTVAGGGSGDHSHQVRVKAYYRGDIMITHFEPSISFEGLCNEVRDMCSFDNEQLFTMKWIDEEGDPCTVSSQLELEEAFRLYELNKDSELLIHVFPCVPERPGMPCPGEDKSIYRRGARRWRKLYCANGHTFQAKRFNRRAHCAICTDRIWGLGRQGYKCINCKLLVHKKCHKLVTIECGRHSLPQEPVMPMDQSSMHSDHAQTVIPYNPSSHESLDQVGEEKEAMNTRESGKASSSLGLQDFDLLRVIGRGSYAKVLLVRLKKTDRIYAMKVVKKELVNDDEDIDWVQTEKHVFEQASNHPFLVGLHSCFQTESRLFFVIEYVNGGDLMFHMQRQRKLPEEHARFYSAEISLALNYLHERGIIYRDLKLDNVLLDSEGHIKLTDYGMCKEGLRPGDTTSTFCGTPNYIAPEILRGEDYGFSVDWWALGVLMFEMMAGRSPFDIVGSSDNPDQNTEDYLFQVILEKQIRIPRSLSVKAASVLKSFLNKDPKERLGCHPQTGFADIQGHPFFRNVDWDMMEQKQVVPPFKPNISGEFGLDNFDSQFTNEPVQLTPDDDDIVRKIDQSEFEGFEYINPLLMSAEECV
As to conditions: at 0.1 µM.

Assay [3] deals with T1, Protein kinase C iota type (Homo sapiens). As to conditions: at 1 µM.
For assay [4], the target named is Protein kinase C theta type (Homo sapiens) (UniProt Q04759). The settings on record: at 0.1 µM.
Sequence of Protein kinase C theta type (Homo sapiens) (Q04759 whole entry, looked up): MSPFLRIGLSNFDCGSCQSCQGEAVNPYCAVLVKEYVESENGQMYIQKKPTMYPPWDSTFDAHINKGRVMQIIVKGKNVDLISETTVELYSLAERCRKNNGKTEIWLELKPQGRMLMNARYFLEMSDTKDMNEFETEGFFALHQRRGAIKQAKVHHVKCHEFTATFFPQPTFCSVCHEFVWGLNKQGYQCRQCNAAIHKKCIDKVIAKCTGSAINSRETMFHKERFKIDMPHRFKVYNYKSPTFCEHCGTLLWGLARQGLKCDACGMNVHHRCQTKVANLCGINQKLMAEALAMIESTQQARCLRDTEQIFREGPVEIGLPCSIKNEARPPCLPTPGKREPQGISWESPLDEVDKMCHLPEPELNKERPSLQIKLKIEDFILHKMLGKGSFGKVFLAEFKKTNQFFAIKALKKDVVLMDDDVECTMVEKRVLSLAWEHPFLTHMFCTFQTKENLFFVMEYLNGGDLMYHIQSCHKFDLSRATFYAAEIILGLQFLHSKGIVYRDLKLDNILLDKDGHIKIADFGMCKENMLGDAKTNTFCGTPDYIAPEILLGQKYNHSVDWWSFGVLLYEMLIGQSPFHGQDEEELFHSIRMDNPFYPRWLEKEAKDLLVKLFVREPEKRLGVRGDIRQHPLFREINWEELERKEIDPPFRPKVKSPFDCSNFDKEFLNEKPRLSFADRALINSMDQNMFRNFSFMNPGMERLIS
For assay [5] the target is unchanged. The settings on record: at 1 µM.
In assay [6] the target is Protein kinase C beta type (Homo sapiens) (UniProt P05771). The settings on record: at 0.1 µM.
Sequence of Protein kinase C beta type (Homo sapiens) (P05771 2-671 limits assumed): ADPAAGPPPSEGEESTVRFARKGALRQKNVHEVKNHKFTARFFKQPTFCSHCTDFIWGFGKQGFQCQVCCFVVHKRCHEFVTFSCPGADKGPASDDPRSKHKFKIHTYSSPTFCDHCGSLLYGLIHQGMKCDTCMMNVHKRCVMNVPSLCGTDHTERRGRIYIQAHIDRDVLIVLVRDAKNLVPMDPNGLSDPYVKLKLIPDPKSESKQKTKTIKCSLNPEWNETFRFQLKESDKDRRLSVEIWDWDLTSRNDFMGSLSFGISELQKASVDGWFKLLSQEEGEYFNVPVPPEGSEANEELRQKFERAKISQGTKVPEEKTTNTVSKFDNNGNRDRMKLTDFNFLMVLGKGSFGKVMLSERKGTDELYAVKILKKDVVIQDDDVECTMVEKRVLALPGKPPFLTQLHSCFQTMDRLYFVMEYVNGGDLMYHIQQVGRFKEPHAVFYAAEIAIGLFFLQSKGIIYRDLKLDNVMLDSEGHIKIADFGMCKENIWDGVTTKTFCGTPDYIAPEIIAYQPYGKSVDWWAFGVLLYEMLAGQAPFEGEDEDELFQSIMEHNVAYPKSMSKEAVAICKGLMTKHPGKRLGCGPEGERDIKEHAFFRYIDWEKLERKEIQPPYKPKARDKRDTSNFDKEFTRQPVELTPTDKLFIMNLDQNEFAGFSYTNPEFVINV
Assay [7] shares this target. As to conditions: at 1 µM.
Assay [8] deals with T2, Serine/threonine-protein kinase D1 (Homo sapiens) (UniProt Q15139).
T2 sequence (whole entry): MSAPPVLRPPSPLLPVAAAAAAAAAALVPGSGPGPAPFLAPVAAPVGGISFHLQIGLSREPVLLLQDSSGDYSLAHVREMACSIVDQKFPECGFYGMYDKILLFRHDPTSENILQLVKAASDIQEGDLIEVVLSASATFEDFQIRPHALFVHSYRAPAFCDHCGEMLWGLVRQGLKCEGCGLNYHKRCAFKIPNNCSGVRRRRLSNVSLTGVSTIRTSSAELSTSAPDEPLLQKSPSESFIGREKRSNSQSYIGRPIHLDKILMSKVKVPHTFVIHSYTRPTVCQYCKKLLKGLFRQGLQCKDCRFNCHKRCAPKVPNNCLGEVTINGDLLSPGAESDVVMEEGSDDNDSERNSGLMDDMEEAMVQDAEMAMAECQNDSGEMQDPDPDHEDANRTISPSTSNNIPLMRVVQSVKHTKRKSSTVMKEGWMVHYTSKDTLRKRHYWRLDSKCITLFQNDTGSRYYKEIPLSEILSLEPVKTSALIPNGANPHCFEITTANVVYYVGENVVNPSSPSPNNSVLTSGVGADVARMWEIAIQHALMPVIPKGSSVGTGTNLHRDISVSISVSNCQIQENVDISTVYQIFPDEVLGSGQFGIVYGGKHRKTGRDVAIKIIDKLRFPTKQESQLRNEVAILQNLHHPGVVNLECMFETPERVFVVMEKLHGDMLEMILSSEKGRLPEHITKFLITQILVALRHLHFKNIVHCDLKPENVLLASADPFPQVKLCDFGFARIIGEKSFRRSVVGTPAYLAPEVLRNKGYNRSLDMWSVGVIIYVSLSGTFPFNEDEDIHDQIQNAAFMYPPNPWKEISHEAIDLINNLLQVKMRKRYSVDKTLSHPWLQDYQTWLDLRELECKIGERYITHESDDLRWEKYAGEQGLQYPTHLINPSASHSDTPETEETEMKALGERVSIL
The settings on record: at 0.1 µM.

Assay [9] has as its target T2, Serine/threonine-protein kinase D1 (Homo sapiens). The settings on record: at 1 µM.
The target of assay [10] is T3, Serine/threonine-protein kinase D2 (Homo sapiens) (UniProt Q9BZL6).
T3 sequence (whole entry): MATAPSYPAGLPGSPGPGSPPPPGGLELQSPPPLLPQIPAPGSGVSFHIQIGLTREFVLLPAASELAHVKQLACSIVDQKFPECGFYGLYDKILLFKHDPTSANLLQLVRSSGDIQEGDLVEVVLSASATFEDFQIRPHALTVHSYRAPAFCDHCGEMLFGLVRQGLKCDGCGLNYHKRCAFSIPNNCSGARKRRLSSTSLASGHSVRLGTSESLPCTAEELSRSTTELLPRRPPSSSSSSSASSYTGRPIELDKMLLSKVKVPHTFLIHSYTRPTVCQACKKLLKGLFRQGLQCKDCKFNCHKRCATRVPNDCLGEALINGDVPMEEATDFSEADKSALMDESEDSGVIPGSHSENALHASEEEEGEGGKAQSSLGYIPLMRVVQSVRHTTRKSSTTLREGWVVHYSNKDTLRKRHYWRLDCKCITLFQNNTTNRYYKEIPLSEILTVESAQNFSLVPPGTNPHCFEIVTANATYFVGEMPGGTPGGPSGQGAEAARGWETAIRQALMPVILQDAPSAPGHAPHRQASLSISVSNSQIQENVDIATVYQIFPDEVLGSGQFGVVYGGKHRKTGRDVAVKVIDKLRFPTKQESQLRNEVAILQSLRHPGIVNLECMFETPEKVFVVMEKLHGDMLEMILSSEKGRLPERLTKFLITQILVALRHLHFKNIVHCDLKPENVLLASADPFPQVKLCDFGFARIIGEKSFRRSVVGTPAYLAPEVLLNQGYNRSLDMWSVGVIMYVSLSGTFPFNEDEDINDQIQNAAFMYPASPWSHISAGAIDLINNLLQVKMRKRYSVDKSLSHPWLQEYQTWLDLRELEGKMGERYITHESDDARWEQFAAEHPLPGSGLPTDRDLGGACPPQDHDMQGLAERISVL
As to conditions: at 0.1 µM.

For assay [11], the target named is T3, Serine/threonine-protein kinase D2 (Homo sapiens). The settings on record: at 1 µM.
Assay [12] has as its target T4, Serine/threonine-protein kinase D3 (Homo sapiens) (UniProt O94806).
T4 sequence (whole entry): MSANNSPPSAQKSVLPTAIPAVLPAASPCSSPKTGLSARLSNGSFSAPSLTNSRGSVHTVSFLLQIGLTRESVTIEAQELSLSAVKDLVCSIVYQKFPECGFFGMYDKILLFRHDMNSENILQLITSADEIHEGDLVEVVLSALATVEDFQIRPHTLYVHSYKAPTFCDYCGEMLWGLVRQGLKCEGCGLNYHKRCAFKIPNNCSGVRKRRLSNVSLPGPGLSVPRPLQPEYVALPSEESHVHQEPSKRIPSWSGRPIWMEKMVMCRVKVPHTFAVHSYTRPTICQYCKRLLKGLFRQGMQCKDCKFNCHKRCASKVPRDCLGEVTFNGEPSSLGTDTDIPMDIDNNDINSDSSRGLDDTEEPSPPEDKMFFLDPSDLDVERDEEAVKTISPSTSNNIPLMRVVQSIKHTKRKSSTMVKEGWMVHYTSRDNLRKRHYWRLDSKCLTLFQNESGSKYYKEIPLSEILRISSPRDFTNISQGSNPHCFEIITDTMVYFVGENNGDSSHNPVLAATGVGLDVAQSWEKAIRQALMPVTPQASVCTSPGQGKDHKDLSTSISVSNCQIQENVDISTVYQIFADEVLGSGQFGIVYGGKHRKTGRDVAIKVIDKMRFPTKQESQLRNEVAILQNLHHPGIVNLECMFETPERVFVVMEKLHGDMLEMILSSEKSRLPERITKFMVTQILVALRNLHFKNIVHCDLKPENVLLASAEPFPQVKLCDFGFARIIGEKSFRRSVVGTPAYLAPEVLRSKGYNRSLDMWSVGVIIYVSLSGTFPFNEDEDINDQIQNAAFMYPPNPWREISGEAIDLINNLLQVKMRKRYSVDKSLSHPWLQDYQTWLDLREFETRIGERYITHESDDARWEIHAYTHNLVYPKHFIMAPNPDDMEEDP
As to conditions: at 0.1 µM.

The target of assay [13] is T4, Serine/threonine-protein kinase D3 (Homo sapiens). The settings on record: at 1 µM.
For assay [14], the target named is T5, cGMP-dependent protein kinase 1 (Homo sapiens) (UniProt Q13976).
T5 sequence (whole entry): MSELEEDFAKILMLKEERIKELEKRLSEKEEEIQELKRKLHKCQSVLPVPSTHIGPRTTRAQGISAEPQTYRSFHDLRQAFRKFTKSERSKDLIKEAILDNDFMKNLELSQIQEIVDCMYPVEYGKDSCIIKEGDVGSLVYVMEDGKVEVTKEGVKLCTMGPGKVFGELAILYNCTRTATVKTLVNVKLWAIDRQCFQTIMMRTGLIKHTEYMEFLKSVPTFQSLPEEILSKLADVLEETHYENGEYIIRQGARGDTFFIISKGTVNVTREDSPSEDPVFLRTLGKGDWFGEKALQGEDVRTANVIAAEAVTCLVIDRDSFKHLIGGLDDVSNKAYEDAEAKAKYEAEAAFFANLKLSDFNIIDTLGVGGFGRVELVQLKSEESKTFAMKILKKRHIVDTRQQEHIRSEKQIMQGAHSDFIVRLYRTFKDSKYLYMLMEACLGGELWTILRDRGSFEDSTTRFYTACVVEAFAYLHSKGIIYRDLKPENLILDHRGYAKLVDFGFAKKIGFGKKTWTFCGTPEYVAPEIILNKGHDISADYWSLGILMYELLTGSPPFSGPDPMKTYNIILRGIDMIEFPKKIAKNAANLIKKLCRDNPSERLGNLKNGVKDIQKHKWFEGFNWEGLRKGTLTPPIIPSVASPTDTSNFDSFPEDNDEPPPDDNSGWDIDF
The settings on record: at 0.1 µM.

Assay [15] has as its target T5, cGMP-dependent protein kinase 1 (Homo sapiens). As to conditions: at 1 µM.
Assay [16] concerns the target T6, cGMP-dependent protein kinase 2 (Homo sapiens) (UniProt Q13237).
T6 sequence (whole entry): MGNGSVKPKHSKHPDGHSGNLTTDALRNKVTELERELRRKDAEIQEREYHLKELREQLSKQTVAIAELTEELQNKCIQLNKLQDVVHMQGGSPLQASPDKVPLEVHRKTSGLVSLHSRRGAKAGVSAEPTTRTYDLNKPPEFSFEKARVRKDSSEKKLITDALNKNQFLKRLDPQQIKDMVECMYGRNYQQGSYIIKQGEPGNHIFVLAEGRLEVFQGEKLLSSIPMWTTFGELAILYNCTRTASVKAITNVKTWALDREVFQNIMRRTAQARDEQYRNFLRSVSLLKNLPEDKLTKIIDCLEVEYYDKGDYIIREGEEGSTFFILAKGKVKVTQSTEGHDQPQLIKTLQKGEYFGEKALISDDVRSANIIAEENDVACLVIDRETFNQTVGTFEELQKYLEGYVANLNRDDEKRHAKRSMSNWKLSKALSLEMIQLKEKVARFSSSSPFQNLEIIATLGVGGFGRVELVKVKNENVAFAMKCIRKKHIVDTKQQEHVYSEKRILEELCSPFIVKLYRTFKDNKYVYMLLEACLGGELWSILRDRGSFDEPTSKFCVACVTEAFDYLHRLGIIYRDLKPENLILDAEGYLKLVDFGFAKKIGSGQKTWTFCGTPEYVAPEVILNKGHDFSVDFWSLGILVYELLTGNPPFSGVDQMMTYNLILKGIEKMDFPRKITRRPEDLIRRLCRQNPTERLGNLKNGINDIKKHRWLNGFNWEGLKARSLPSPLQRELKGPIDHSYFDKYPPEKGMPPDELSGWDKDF
The settings on record: at 0.1 µM.

Assay [17] has as its target T6, cGMP-dependent protein kinase 2 (Homo sapiens). As to conditions: at 1 µM.
Assay [18] addresses T7, cAMP-dependent protein kinase catalytic subunit PRKX (Homo sapiens) (UniProt P51817).
T7 sequence (whole entry): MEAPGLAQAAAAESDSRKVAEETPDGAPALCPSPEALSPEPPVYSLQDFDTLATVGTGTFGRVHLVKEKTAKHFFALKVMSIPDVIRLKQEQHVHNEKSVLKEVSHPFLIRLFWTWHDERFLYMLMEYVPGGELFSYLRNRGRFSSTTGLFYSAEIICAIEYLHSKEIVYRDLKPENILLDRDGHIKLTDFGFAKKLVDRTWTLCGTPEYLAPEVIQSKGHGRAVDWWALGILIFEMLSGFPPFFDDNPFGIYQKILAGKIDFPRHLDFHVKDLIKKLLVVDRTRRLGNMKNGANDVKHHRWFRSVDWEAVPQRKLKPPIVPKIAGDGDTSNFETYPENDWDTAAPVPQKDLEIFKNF
As to conditions: at 0.1 µM.

Assay [19] has as its target T7, cAMP-dependent protein kinase catalytic subunit PRKX (Homo sapiens). The settings on record: at 1 µM.
Assay [20] concerns the target Rho-associated protein kinase 1 (Homo sapiens) (UniProt Q13464). As to conditions: at 0.1 µM.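 Also: values are mean percent inhibition of ROCK1.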

Sequence of Rho-associated protein kinase 1 (Homo sapiens) (Q13464 2-1354 limits assumed): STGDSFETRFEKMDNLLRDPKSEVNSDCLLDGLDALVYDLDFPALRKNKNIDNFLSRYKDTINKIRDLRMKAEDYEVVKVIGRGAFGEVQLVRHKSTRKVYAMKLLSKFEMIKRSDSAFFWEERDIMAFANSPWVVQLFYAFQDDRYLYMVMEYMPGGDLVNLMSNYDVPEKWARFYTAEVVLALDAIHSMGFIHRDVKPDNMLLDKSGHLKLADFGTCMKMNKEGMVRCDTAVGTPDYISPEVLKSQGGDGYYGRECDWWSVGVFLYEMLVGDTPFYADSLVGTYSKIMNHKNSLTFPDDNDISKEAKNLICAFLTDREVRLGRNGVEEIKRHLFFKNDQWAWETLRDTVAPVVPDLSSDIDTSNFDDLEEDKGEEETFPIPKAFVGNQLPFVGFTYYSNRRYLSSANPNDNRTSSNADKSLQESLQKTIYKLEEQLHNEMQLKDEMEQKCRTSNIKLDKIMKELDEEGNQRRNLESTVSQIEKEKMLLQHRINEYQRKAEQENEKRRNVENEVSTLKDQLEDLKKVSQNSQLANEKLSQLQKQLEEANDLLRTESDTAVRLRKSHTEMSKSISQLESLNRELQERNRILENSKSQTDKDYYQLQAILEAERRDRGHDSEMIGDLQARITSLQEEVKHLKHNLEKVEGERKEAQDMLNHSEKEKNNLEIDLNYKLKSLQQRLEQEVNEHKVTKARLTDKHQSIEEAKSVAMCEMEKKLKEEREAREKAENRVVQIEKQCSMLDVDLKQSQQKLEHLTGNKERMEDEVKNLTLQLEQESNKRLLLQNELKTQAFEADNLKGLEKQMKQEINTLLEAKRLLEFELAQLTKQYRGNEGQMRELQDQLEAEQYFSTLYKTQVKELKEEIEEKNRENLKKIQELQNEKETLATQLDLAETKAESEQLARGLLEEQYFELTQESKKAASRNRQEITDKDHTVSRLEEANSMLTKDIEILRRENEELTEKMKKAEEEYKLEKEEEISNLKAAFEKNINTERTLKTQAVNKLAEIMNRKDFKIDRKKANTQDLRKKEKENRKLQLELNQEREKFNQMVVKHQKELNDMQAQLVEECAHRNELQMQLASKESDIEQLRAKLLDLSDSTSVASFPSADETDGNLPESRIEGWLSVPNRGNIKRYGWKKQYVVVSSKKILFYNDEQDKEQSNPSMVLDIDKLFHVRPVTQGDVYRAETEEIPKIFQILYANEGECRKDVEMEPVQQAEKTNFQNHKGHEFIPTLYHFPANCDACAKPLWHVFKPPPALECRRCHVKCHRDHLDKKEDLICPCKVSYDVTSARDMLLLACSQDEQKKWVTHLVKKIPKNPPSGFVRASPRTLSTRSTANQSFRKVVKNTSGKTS

On to `COc1ccc2ncn(-c3cc(O[C@H](C)c4ccccc4Cl)c(C(N)=O)s3)c2c1`, for which the inhibition – broadly, the change of the read-out against control, counted positive when it falls – is 2.27% in assay [1]; 4.03% in [2]; 3.88% in assay [3]; 2.43% in assay [4]; 2.69% in [5]; 1.24% in assay [6]. In addition, the inhibition was 2.97% in assay [7]; -0.01% in assay [8]; -0.79% in assay [9]; -0.02% in [10]; -2.98% in [11]; 0.19% in assay [12]. In addition, the inhibition in [13] was -0.76%; in assay [14] it was 3.47%; in assay [15] it was 3.01%; in assay [16], 3.48%; in assay [17] it was 4.43%; in [18], 4.11%. Besides, the inhibition in [19] turned out to be 1.58%; in assay [20] it was 1.76%.

As for `Cc1ccc(NC(=O)c2ccoc2)cc1-c1ccc(C(=O)NCC2CC2)cc1`, the inhibition in [1] is -0.41%; in assay [2], 1.53%; in [3] it was -0.02%; in [4] it was 0.79%; in assay [5], 0.76%; in assay [6] it was -0.21%. Besides, the inhibition in [7] turned out to be 0.92%; in [8], 3.2%; in assay [9], 2.32%; in assay [10], 2.39%; in [11], 3.55%; in assay [12], 2.92%. Further, the inhibition in [13] was 2.95%; in [14], 0.89%; in [15], 1.09%; in [16], 1.21%; in assay [17] it was 1.02%; in assay [18], 1.5%. The figures for the inhibition in assay [19] and in assay [20] were 0.55% and 0%, respectively.
